# Screening results: PubChem BioAssay, several laboratories
# An excerpt weighted towards active compounds, which were near 22% of everything screened.
# CYP2C9 activ = human CYP2C9 activators, primary screen, biochemical, luminescence | Cytochrome P450 2C9 (Homo sapiens), P11712 | recombinant CYP2C9, luciferin-H conversion; hits give high values; factor 1 = untreated enzyme, 0 = blocked | activation factor at 5 µM | 96,000 tested, 1.4% active | AID 1024, 2008;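 active = activation factor of 2 or more for CYP2C9 at a 5 µM dose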
# Target sequence (P11712 whole entry, looked up): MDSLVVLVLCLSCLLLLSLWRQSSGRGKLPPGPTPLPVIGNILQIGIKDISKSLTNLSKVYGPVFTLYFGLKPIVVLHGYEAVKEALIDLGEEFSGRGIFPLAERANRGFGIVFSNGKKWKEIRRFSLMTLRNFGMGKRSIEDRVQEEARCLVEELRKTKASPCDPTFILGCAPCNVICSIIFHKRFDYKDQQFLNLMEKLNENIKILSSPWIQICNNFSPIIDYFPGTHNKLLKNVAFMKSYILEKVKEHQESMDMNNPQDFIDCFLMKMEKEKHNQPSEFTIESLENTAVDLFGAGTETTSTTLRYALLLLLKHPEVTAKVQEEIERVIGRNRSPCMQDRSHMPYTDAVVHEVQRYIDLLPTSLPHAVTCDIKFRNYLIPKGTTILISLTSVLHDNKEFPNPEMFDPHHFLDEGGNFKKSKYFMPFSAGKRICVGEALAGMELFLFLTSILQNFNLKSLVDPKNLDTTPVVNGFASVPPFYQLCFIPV
# cytoskel mod = modifiers of F-actin cytoskeleton organization, primary screen, imaging, HUVEC, phalloidin staining, high-content imaging; HUVEC TNFa F-actin phalloidin imaging; inhibition, % at 2 µM; 91,000 tested, 0.18% active;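 active = inhibition above the batch mean plus 3 SD and confirmed as a hit by visual image inspection, cut at about 30% in these data, passing the limit was not always enough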
# CYP2C9 inhib = blockers of cytochrome P450 2C9 activity – biochemical, luminescence, ADME assay, primary screen | inhibition, % at 5 µM | P11712 | 96,000 tested, 20% active | AID 777, 2007 | CYP2C9 Supersomes, luciferin-H conversion;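 active = blocking of liver enzyme CYP2C9 beyond about 50% at 5 µM, limit read from the data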
# E-sel TNF inh = E-selectin induction blockers in HUVEC – imaging, immunofluorescence, high content, primary screen | HUVEC TNFa-induced E-selectin immunofluorescence | inhibition, % at 2 µM | 120,000 tested, 0.71% active;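 active = inhibition above the batch mean plus 3 SD, and confirmed as a hit on visual image review, cut at about 43% in these data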
# CYP2C19 inh = blockers of cytochrome P450 2C19 activity – biochemical, luminescence, ADME assay, primary screen | CYP2C19 Supersomes, luciferin-H EGE luminescence, 30 min | P33261 | 96,000 tested, 21% active | inhibition, % at 5 µM | AID 778, 2007;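 active = CYP2C19 inhibition above a set limit at 5 µM in the primary screen, cut at about 50% in these data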
# CYP2C19 activ = human CYP2C19 activators, primary screen, biochemical, luminescence | AID 1025, 2008 | 96,000 tested, under 10 active | activation factor at 5 µM | recombinant CYP2C19, luciferin-H EGE luminescence; hits give high values; 0 = fully inhibited enzyme, 1 = untreated enzyme;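 active = activation factor of at least 2 at 5 µM in the primary screen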
# A number is an active result; 0 = inactive; - = not tested or not shown.
SMILES,CYP2C9 activ,cytoskel mod,CYP2C9 inhib,E-sel TNF inh,CYP2C19 inh,CYP2C19 activ
O=S(=O)(c1ccc2c(c1)OCCO2)N1CCC(O)(c2ccc(Cl)cc2)CC1,0,0,0,0,98.4,0
CCOc1ccc(Oc2nc(NCC(C)C)nc(N(C)C)n2)nn1,0,0,0,0,0,0
Cc1c(C(N)=O)sc2ncn(CC(=O)OC(C)C)c(=O)c12,0,0,0,0,0,0
c1nc(N2CCOCC2)c2c3c(sc2n1)CCCC3,0,0,0,0,64.6,0
COc1c(F)c(F)c(C(=O)Nc2ccccc2N2CCN(C(C)=O)CC2)c(F)c1F,0,0,0,0,0,0
CCN(C(=O)c1ccc2c(OC)n(CC)nc2c1)c1ccc(OC)cc1,0,0,0,0,0,0
COc1ccc(-c2nn(-c3ccccc3)cc2/C=N/Nc2ccccn2)cc1,-,-,-,0,-,-
COC(=O)c1sc(NC(=O)CSc2nc3cccnc3n2C2CCCCC2)nc1C,0,0,84,-,73,0
COc1ccc(S(=O)(=O)N(CC(=O)Nc2cccnc2)c2ccccc2OC)cc1,0,0,94,0,54,0
O=C(CSc1nnc(-c2ccccc2)n1Cc1ccco1)NCc1ccc2c(c1)OCO2,0,0,66.6,0,0,0
COCCNC(=O)CN(c1ccc(C)cc1)S(=O)(=O)c1ccc(SC)cc1,0,-,76.9,-,97.6,0
CCC1(C)Cc2c(sc3c2c(=O)n(C)c2nnc(SCCc4ccccc4)n32)CO1 (stereo not drawn),0,-,0,0,0,0
Cc1onc(-c2ccccc2)c1C(=O)N1CCCc2ccccc21,0,0,0,0,69,0
CCCOc1ccc(Cn2cnc3ccccc32)cc1,0,0,86.6,0,64.7,0
O=c1c2ccccc2sn1-c1ccc(S(=O)(=O)N2CCCC2)cc1,0,-,75,-,0,0
CCCOc1ccc(C(CC(=O)O)NC(=O)c2ccc3c(c2)OCO3)cc1 (stereo not drawn),0,0,0,-,0,0
O=C(Nc1ccccc1)NC1(C(=O)NCCCN2CCOCC2)CCCCC1,0,0,0,-,0,0
Cc1ccc(S(=O)(=O)N(CC(=O)NCCSc2ccccn2)c2cc(C)cc(C)c2)cc1,0,0,79.3,0,0,0
CN(CCOc1ccc(-c2ccn(S(=O)(=O)c3cccc4ccccc34)n2)cc1)c1ccccn1,0,0,0,0,50,0
CCOc1ccc2nc(SCC#N)c(C#N)cc2c1,0,0,66.8,0,0,0
O=C(CNS(=O)(=O)c1ccc(Br)s1)NCC1COc2ccccc2O1 (stereo not drawn),0,0,64,-,0,0
O=C(c1ccc(Br)o1)N1CCN(c2ccc3nnc(-c4ccc(F)cc4)n3n2)CC1,0,0,67,-,0,0
COc1ccc(CN2CCCCC2C)c(C)c1C (stereo not drawn),0,0,0,-,0,0
O=C(O)CC(O)C(=O)O (stereo not drawn),0,-,0,-,0,0
Cc1ccc(NS(=O)(=O)c2ccc(CCC(=O)NCCCOC(C)C)cc2)cc1,-,-,-,0,-,-
SMILES,CYP2C9 activ,cytoskel mod,CYP2C9 inhib,E-sel TNF inh,CYP2C19 inh,CYP2C19 activ
Cc1nc(N2CCN(C(=O)c3ccco3)CC2)c2c3c(sc2n1)CCC3,0,-,86,0,86,0
O=C(Nc1ccc(-c2nc3cccnc3s2)cc1)c1ccc(Br)o1,0,0,0,100,0,0
CCc1ccc(C(C)NC(=O)c2ccc(F)cc2)cc1 (stereo not drawn),0,0,51,0,55,0
CCSc1nc(-c2ccc(OC)cc2)cc(-c2ccccc2)c1C#N,0,-,66,0,0,0
COc1ccc(CCNC(=O)c2cnc3scc(C)n3c2=O)cc1OC,-,0,-,-,-,-
Cc1ccc(-c2nc3cc(C)ccc3o2)cc1,0,0,0,0,59,0
Cc1cc(N2CCOCC2)nc(C(C)C)n1,-,-,-,0,-,-
CCn1c(O)c(C=Nc2ccccc2)oc1=S,0,0,0,0,0,0
COc1cc(OC)cc(C(=O)N[C@H](C(=O)OCC(=O)c2ccc(F)cc2)C(C)C)c1,-,-,-,0,-,-
Cc1cc(C2C(C#N)=C(N)SC(N)=C2C#N)c(C)s1,0,0,0,0,92.1,0
O=C(Nc1ccccc1C(=O)NCc1ccccc1)c1ccco1,0,0,73.9,0,53.9,0
CCOC(=O)C1CCN(C(=O)Cc2cccs2)CC1,0,0,0,0,59,0
COc1ccc(/C=C/c2ccc(=O)n(Cc3ccccc3)n2)cc1,-,-,-,0,-,-
Cc1csc(Cn2c(CN(C)C)nc3ccccc3c2=O)n1,0,0,0,0,0,0
NC(=O)c1oc2ccc(Cl)cc2c1NC(=O)CN1CCOCC1,0,0,0,0,52,0
CCOC(=O)c1ccc(Nc2nnc(C(C)(C)C)c(=O)[nH]2)cc1,0,0,0,-,0,0
Cc1nc(C)c(C(=O)C2=C(O)C(=O)N(CCN3CCOCC3)C2c2cccs2)s1 (stereo not drawn),-,0,-,0,-,-
CC(NC(=O)C1CCCN(C(=O)N(C)C)C1)c1ccccc1 (stereo not drawn),0,0,53,0,0,0
COc1ccc(CCNC(=O)c2cc(CC(C)C)on2)cc1OC,0,0,0,-,0,0
COc1cccc(-c2nnc3sc(C4CCCCC4)nn23)c1,0,0,78,0,84,0
COc1ccc(CC(=O)OCC(=O)NC(=O)NC2CCCCC2)cc1,0,0,56,0,0,0
COc1ccc(N(C(C)C(=O)N/N=C/c2ccc(OCC(C)C)cc2)S(C)(=O)=O)cc1 (stereo not drawn),-,-,-,0,-,-
COC(=O)C1=C(C)NC(C)=C(C(=O)OC)C1C(=O)OCC(=O)N1c2ccccc2CC1C (stereo not drawn),0,0,93,0,86,0
COC(=O)C(O)(CC(=O)c1ccc(OC)cc1)C(F)(F)F (stereo not drawn),0,-,0,0,62.9,0
O=C(NCCO)c1cc2c(s1)CCC2,0,0,0,0,0,0
COC(=O)C1=C(C)NC(=O)CC1c1ccccc1F (stereo not drawn),0,0,0,0,0,0
Cc1sc2ncnc(SCC(=O)N3CCN(C(=O)c4ccco4)CC3)c2c1C,0,-,0,0,0,0
Cc1ccc(-c2nnn(CC(=O)N(CC(=O)NCc3ccccc3)c3cccc(C)c3C)n2)o1,0,0,78,-,0,0
CCCCNC(=O)CSc1nc2cc(OC)c(OC)cc2c(=O)n1Cc1ccc(OC)cc1,0,0,68,0,0,0
